Measurements published in PubChem BioAssay (NCATS).
Results filed as inconclusive are left out. A call without a number means that no potency is given here. Values without a mark were called inactive. Active and inactive are the calls of the source. The call rests on the fitted dose curve; in most records, active means well fitted inhibition curve with a large enough effect; inconclusive means small, poorly fitted or top-dose-only effect; inactive means flat fitted curve, though single readings scatter.

biological target: Calcium and integrin-binding protein 1 (Homo sapiens) (UniProt Q99828); assay: Primary qHTS for Identification of Calcium Integrin Binding Protein 1 (CIB1) Competitor (AID 1508620); details: CIB1-GST / FITC-alphaIIb peptide fluorescence polarization; series mostly up to 114 µM; further: top concentration of the series differs between compounds
Outline: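 Fluorescence polarization competition: GST-tagged CIB1 (1 uM final) preincubated with compound 15 min at room temperature, then FITC-labelled alphaIIb peptide (100 nM final) added. After 15 min at room temperature, polarization read at Ex 480/Em 540.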

Chain of Calcium and integrin-binding protein 1 (Homo sapiens) (Q99828 whole entry, looked up): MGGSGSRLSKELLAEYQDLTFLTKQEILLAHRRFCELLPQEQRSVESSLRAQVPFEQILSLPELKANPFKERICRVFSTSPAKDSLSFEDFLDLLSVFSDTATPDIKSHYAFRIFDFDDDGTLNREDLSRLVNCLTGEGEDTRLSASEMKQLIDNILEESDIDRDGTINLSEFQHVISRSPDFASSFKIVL

Question: `COc1cc(C)[nH]c(=O)c1CNC(=O)c1c(C)n([C@H](C)C2CCOCC2)c2ccccc12` was tested. Which Potency did it give?
Answer: The Potency was “inactive”.

Question: `C=CC(C)(O)CC/C=C(\C)C(=O)O[C@H]1[C@H](O)[C@@H](CO)O[C@@H](OC(=O)[C@]23CCC(C)(C)CC2C2=CCC4[C@@]5(C)CC[C@H](O[C@@H]6O[C@H](CO[C@@H]7OC[C@H](O)[C@H](O)[C@H]7O[C@@H]7OC[C@@H](O)[C@H](O)[C@H]7O)[C@@H](O)[C@H](O)[C@H]6O)C(C)(C)C5CC[C@@]4(C)[C@]2(C)CC3)[C@@H]1OC1OC(C)C(O[C@@H]2OC[C@@H](O)[C@H](O[C@@H]3OC[C@@H](O)[C@H](O)[C@H]3O)[C@H]2O)C(O)C1O` (some centres undefined) was tested. Which activity change, negative = inhibition did it give?
Answer: Its activity change, negative = inhibition is -11.1% [at 12.4 µM].

Question: `CC12CCC3C(CCC4(O)CC(O)CCC34C=O)C1(O)CCC2C1=CC(=O)OC1` (centres undefined) was tested. Which Potency did it give?
Answer: The Potency was “inactive”.

Question: `C=C[C@H]1CN2CC[C@H]1C[C@@H]2[C@@H](O)c1ccnc2ccccc12` was tested. Which Potency did it give?
Answer: The Potency was “inactive”.

Question: For `Clc1ccc(N2C[C@H]3CC[C@@H](C2)N3)nn1`, which Potency is on record?
Answer: The Potency was “inactive”.

Question: For `COc1cc2c(cc1OC)[C@@]13CCN4CC5=CCO[C@H]6CC(=O)N2[C@H]1[C@H]6[C@H]5C[C@H]43`, which Potency is on record?
Answer: Its Potency is “inactive”.

Question: How did the Potency turn out when `C[C@@H]1C(=O)O[C@H]2[C@H](O)[C@@]34[C@@H]5OC(=O)[C@@]3(O[C@@H]3OC(=O)[C@@H](O)[C@@]34[C@H](C(C)(C)C)[C@H]5O)[C@@]12O` was run?
Answer: Its Potency is “inactive”.

Question: How did the Potency turn out when `COc1cc(CCNCc2ccccc2O)c(OC)cc1C#N` was run?
Answer: The Potency was “inactive”.

Question: For `CCN1C[C@]2(COC(=O)c3ccccc3N3C(=O)C[C@H](C)C3=O)CC[C@H](OC)[C@@]34[C@@H]5C[C@H]6[C@H](OC)[C@@H]5[C@](O)(C[C@@H]6OC)[C@](O)([C@@H](OC)[C@H]23)[C@@H]14`, which Potency is on record?
Answer: Its Potency is “inactive”.
